Mdm2-MdmX inh: inhibitors of human Mdm2-MdmX association, primary screen, cell-based, luminescence, split luciferase, SaOS-2, uHTS; Protein Mdm4 (Homo sapiens) + E3 ubiquitin-protein ligase Mdm2 (Homo sapiens), …; inhibition, % at 8 µM; 3% of 330,000 active; SaOS-2 split-luciferase Mdm2/MdmX complementation;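 active = inhibition of at least 50% at 8 µM in the primary screen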
Target sequence (O15151 whole entry, looked up): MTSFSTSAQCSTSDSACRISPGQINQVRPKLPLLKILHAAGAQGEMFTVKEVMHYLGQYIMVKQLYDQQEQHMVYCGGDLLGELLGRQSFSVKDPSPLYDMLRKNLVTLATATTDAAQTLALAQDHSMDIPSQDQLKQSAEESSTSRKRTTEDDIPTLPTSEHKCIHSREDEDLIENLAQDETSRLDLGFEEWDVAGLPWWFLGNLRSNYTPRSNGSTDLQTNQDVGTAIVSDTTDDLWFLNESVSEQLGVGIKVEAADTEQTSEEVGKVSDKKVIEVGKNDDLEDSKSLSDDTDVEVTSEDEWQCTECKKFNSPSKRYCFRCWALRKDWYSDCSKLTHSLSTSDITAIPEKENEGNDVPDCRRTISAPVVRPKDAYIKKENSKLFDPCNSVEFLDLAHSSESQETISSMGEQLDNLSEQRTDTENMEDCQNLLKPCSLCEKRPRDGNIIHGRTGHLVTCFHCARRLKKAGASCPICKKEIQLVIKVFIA
Target sequence (Q00987 whole entry, looked up): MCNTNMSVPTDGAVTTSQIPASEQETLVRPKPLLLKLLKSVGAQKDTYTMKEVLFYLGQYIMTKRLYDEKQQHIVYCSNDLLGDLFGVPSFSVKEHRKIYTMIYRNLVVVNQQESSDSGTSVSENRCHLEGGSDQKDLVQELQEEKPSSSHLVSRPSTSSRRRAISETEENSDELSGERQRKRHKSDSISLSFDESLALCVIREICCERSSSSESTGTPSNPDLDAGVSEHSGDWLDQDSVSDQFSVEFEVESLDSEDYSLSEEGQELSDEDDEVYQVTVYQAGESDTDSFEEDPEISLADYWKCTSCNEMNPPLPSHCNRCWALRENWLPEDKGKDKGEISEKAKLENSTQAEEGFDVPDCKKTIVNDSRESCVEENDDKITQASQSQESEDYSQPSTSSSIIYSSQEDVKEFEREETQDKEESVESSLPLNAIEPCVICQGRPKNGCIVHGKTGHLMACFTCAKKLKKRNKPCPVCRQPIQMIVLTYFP
697 NFkB inh: inhibitors of PMA/ionomycin-induced NF-kB reporter, 697 cells, primary screen, B-cell NF-kB inhibitor project, cell-based, luminescence, uHTS; 697 B-cell NF-kB luciferase reporter, 16 h; inhibition, % at 4 µM; 0.33% of 330,000 active; in the data active = inhibition above about 35%
aSyn UTR inh: MLPCN primary screen, SNCA 5' untranslated region | alpha-synuclein 5'UTR reporter, inhibitor activity | inhibition, % (tested at 7.5 µM) | 0.82% of 300,000 active | AID 1813, 2009; in the data active = inhibition above about 60%;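 note: H4 neuroglioblastoma cells stably carrying SNCA 5'UTR luciferase fusion; 0% = DMSO wells and 100% = positive control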
Jurkat NFkB inh: inhibitors of induced NF-kB luciferase reporter, primary screen, TCR NF-kB activation inhibitor project, cell-based, luminescence, uHTS | Jurkat, PMA/ionomycin-induced NF-kB luciferase reporter | 0.53% of 330,000 active | inhibition, % at 4 µM; in the data active = inhibition above about 50%
Gli-Sufu block: Gli-Sufu pathway antagonists, primary screen, luciferase luminescence, Sufu-KO-LIGHT cells, uHTS. Sufu-KO-LIGHT fibroblasts, Gli luciferase reporter luminescence. inhibition, % at 5 µM. 0.74% of 340,000 active;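 active = inhibition above about 55%, limit read from the data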;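 note: 0% = DMSO-treated cells and 100% = wells with medium but no cells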
CSC inhib: cancer stem cell viability inhibitors, primary screen, luminescence | 1.1% of 300,000 active | AID 2717, 2010 | inhibition, % at 7.5 µM | cancer stem cell-like cells viability; in the data active = inhibition above about 75%; tested in HMLE shEcad cells
Numbers without * were called inactive; ? = inconclusive; . = not tested or not shown. In the library only some 4.5% were active in any assay of this set; here they are far more common.

SMILES | Mdm2-MdmX inh | 697 NFkB inh | aSyn UTR inh | Jurkat NFkB inh | Gli-Sufu block | CSC inhib
CN(C)S(=O)(=O)c1cccc(-c2nn(-c3ccccc3)cc2/C=C2\SC(=S)NC2=O)c1 | . | . | . | . | 6 | 94*
COc1ccccc1CNS(=O)(=O)c1ccc(S(=O)(=O)NC2CC2)cc1 | -14 | 19 | 17 | 8 | 2 | .
O=c1/c(=C\c2cccc(O)c2)sc2nc(-c3ccccc3)c(-c3ccccc3)n12 | 5 | 1 | -25 | -13 | -7 | 91*
CCOc1ccc(C2C=C(c3ccccc3)Nc3nnnn32)cc1 (stereo not drawn) | -227 | -77 | -152 | -59 | -25 | -6
COc1cccc(CNC(=O)CCS(=O)(=O)c2ccc3c(c2)NC(=O)CO3)c1 | -8 | -12 | 99* | 9 | -12 | 8
CN(C)CCCNc1ccc(-c2cc(Nc3cccc(Cl)c3)ncn2)cn1 | 48 | -14 | -53 | -9 | 12 | 81*
CCCCCCCCCC[n+]1cccc2c3ccccc3ccc21 | . | . | -37 | . | 89* | .
Cc1ccc(S(=O)(=O)CC(=O)c2cc3cccc(C)c3oc2=O)cc1 | 10 | 3 | -14 | 11 | -16 | 10
O=C(COC(=O)CC1CC2CCC1C2)NCc1ccccc1 (stereo not drawn) | 13 | -7 | . | -5 | 9 | .
COc1ccc(-c2ccc(SC)nn2)cc1 | -29 | -70 | 75* | -86 | -55 | 80*
CCN(c1ccccc1)S(=O)(=O)c1ccc(C(=O)N(CCN(C)C)c2nc3c(F)cc(F)cc3s2)cc1 | 32 | 17 | -26 | 0 | . | -7
CCc1cc2cccc(C)c2nc1SCC(=O)c1ccc(NC(C)=O)cc1 | -5 | 0 | -7 | -3 | -6 | 121*
COc1ccccc1CCNC(=O)C(=O)NCC1OCCN1S(=O)(=O)c1ccc([N+](=O)[O-])cc1 (stereo not drawn) | 43 | 24 | 9 | -5 | 28 | -1
Cc1cc(C)cc(N2CCCn3c2nc2c3c(=O)n(CC(=O)OCc3ccccc3)c(=O)n2C)c1 | 31 | 13 | 10 | -9 | 9 | 23
COc1ccc2c(c1)sc(N)[n+]2Cc1cc(C)cc2cccnc12 | . | . | 114* | . | 26 | 60
Oc1ccc(/C=C/c2ccc3cccc(O)c3n2)cc1Br | -1 | -48 | -200 | -51 | 16 | 93*
CCOc1ccc(NS(=O)(=O)c2cc(C(=O)N3CCCC3)ccc2Cl)cc1 | -1 | 2 | 4 | 1 | 3 | -3
OC(CNCCC1C=Nc2ccccc21)Cn1c2ccc(Cl)cc2c2cc(Cl)ccc21 (stereo not drawn) | . | . | -3 | . | -2 | 106*
COc1ccc2cc(/C=N/NC(=O)c3ccc(CN(c4cccc(Cl)c4Cl)S(C)(=O)=O)cc3)c(Cl)nc2c1 | 19 | 17 | 67* | 28 | 15 | 85*
Cc1noc(C)c1COc1cccc(C(=O)Nc2ccc(OCc3ccccc3)cc2)c1 | 15 | -18 | -36 | -11 | 6 | 98*
COc1ccc(NC(=O)c2ccc(COc3ccccc3Br)o2)c(OC)c1 | 24 | 6 | 18 | 14 | 1 | 92*
Nc1c(Cl)ncnc1N/N=C/c1ccccn1 | . | . | . | . | 77* | 102*
COc1cc(CO)ccc1OCc1nnnn1-c1ccc(C)cc1 | 4 | 15 | 13 | 11 | -9 | 14
COc1ccc(CNC(=O)COC(=O)[C@H](Cc2ccccc2)NC(=O)c2cccs2)cc1 | 4 | -10 | . | 0 | 3 | -12
Cc1ccc(-n2[nH]c(=O)c3cccnc32)cc1 | -16 | 25 | -10 | 9 | 4 | -3
SMILES | Mdm2-MdmX inh | 697 NFkB inh | aSyn UTR inh | Jurkat NFkB inh | Gli-Sufu block | CSC inhib
Cc1ccc(C)c(OCCCCN2CCNCC2)c1C | -23 | -46 | -7 | -13 | 0 | 129*
Cc1ncc(CN2CCC(CO)(CCc3ccccc3)CC2)s1 | -40 | 11 | -3 | 6 | 1 | 1
Nc1ccc2c(c1)Oc1ccccc1C=C2 | 20 | -7 | -9 | -15 | -35 | 110*
Cc1cccc(C(=O)Nc2ccc(C(=O)Nc3ccc(O)cc3)cc2)c1 | 29 | -9 | 6 | 32 | 45 | 95*
CCC(C)NS(=O)(=O)c1ccc(S(=O)(=O)N(CC(=O)Nc2ccccc2)CC2CCCO2)cc1 (stereo not drawn) | 10 | -5 | 7 | -5 | 0 | -8
Cc1ccc(Nc2cc(C)c3ccc(O)cc3n2)cc1C | -2 | -69 | -94 | -20 | -6 | 86*
C/C(NC(=O)c1ccccc1F)=C1\C(=O)C[C@@H]2[C@H]1C2(C)C | -20 | -59 | -174 | -36 | -18 | 29
O=C(NCc1ccc(Cl)cc1)c1cccc(NC(=O)c2ccccc2)c1 | 29 | -3 | 17 | 6 | 0 | 111*
O=C(CSc1nnc(NC(=O)C2CC2)s1)Nc1ccccc1C(F)(F)F | -5 | 5 | 2 | 5 | 3 | -10
COC(=O)c1ccc(CN=C(NS(=O)(=O)c2ccccc2)c2ccccc2)cc1 | 25 | 12 | . | 0 | -7 | 6
CCN(CC(=O)NC1CCS(=O)(=O)C1)S(=O)(=O)c1ccc(C)cc1C (stereo not drawn) | 14 | 17 | -20 | 12 | -5 | -1
OC(CNCCc1ccc(C(F)(F)F)cc1)COc1ccc2ccccc2c1 (stereo not drawn) | 26 | -11 | 4 | -11 | 6 | 77*
Cc1cccc(OCCNC(=O)c2cccc(Oc3ccc(C(F)(F)F)cc3[N+](=O)[O-])c2)c1 | 6 | -48 | 6 | 35 | -4 | ?
COc1ccc(-c2cn(-c3ccc(C)c(C)c3)c(=S)[nH]2)cc1OC | 13 | -4 | -16 | -19 | 40 | 2
Cc1nn(Cc2ccc(Cl)c(Cl)c2)c(C)c1NC(=O)c1cc(-c2ccc3c(c2)OCO3)on1 | 34 | 19 | 66* | 25 | 15 | 81*
CN1/C(=C\C=C2/SC(=S)NC2=O)C(C)(C)c2ccccc21 | 22 | -42 | 26 | 29 | 71* | 43
CN(C(=O)COC(=O)c1nn(C)c(=O)c2ccccc12)c1c(N)n(Cc2ccccc2)c(=O)[nH]c1=O | 15 | 8 | -9 | -3 | -4 | -11
O=c1cc(-c2ccccc2)[nH]n1-c1ccccc1 | . | . | . | . | 9 | .
CCc1ccc(OC)c(S(=O)(=O)NCc2cccs2)c1 | 9 | -11 | . | -9 | 18 | -18
CCOc1ccc(C(=O)CSCCC(=O)O)cc1 | -7 | 15 | 68* | 16 | 16 | -5
COc1ccc(NC(=O)CSc2n[nH]c(-c3ccccc3)n2)cc1S(N)(=O)=O | -25 | 8 | . | 5 | -6 | .
CC(C)(C)c1ccc(-c2nc(NCc3cccnc3)c3ccccc3n2)cc1 | 11 | -68 | -96 | -61 | -43 | 133*
COC(=O)C1=C(C(=O)OC)C2(OC1c1ccccc1C)C(=O)c1ccccc1C2=O (stereo not drawn) | 0 | 6 | -27 | -34 | 0 | -22

High-throughput results as filed in PubChem BioAssay.
